From ChEMBL document CHEMBL3433997, “St. Jude Leishmania screening dataset” (2016) come the findings set out here.

Solute carrier family 2, facilitated glucose transporter member 1 (Homo sapiens), sequence (P11166 whole entry): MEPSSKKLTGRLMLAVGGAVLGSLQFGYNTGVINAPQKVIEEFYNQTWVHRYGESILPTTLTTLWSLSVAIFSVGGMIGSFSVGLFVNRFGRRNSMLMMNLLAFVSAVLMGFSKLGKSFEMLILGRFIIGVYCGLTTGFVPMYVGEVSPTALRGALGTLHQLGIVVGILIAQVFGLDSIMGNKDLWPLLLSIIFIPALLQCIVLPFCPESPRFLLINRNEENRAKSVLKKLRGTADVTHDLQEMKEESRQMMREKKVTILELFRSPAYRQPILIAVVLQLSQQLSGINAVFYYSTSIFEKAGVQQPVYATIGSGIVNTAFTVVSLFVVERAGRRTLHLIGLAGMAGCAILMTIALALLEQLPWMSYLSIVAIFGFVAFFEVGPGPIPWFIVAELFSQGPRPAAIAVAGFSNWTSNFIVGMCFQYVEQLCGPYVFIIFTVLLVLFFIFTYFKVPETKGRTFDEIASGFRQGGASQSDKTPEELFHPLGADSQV

The experiment addresses Solute carrier family 2, facilitated glucose transporter member 1 (Homo sapiens) (UniProt P11166). Put plainly: ST_JUDE_LEISH: Cytotoxicity at 2uM final concentration against transgenic Leishmania Mexicana promastigotes LmGLUT1 that are glucose transport deficient and complemented with the human glucose transporter GLUT1. Activity is measured by DNA content using SYBR green in vitro. Format: functional.
In the case of `COc1ccc(C=NN=c2cc(C)[nH]c3ccccc23)c(OC)c1`, the inhibition stood at 54.4%. Then `COc1ccc(-c2ccc(NC(=O)c3cccc(C#N)c3)cc2)cc1CN1CCN(C)CC1`, with 4.33%; and `COc1ccccc1C(C)NCC(=O)Nc1cccc(C(=O)Nc2cccc(C(F)(F)F)c2)c1` (stereo not given), with 3.9%; and `CCCNC(=O)c1ccc(N2CCC(c3ccccc3C)CC2)nc1`, with 0.89%.

As for `CN1CCCc2cc(NC(=O)c3cc(-c4ccc(Cl)cc4)cs3)ccc2C1`, the inhibition was determined as 2.24%.

As to `COc1ccc(-c2c3c(=O)n(C)c(=O)n(C)c3c3nnc4ccccc4n23)cc1`, the inhibition stood at 0.81%. Then `Fc1ccc2[nH]c(-c3ccc(-c4ccc(CNCCc5ccncc5)cc4)s3)nc2c1`, with 5.54%; and `COc1cc(Cc2cnc(N)nc2N)cc(OCCCc2cc(OCc3ccccc3)no2)c1OC`, with 10%.

As to `O=C(/C=C/c1ccc(Cl)c(Cl)c1)N1CCC(CCN2CCC(c3nc4cc(O)ccc4[nH]3)CC2)CC1`, the inhibition came to 1.92%. Then `O=C(c1ccc(O)c(-c2cc(Cl)cc(Cl)c2)c1)N(CCO)CCO`, with 2.23%; and `CN(C)CCCn1cncc1-c1ccc2ncnc(Nc3ccc(OCc4ccccc4)cc3)c2c1`, with 4.09%. For `Cc1ccc(CNC(=O)[C@H](Cc2ccccc2)Nc2cc(C)nc(NCc3ccccc3C)n2)cc1` the value was 5.69%; for `CC(C)CC(=O)N1CCNC[C@@H]1C(=O)NCCSCc1c(F)cccc1Cl`, 3.36%.

`COc1ccc(Br)cc1C1C2C(=O)N(c3ccc(Br)cc3)C(=O)C2C2(C(=O)O)CC(OCc3ccccc3)CN12` (stereo not given): the inhibition was found to be 12.4%.

As to `CCC(CC)(Cc1ccccc1)NC(=O)[C@H](Cc1ccc(OC)c(OC)c1)Nc1ccc(C#N)c2ccccc12`, the inhibition came to 2.88%. Then `O=C(NC1CCN(Cc2ccccc2)CC1)c1ccc(CNC2CCN(Cc3ccccc3)CC2)cc1`, with 4.84%; and `COc1c(C2CCN(CCCCNC(=O)c3cc(-c4ccc(C#N)cc4)n[nH]3)CC2)ccc2c1CCCC2`, with -0.72%; and `O=C(NCc1ccc(F)cc1)Nc1cccc(-c2ccc(-c3nc4ccccc4[nH]3)cc2)c1`, with 1.76%. Then `COC(=O)Cn1c(C2CCN(CC3CCC(NC(=O)/C=C/c4ccc(Cl)c(Cl)c4)CC3)CC2)nc2ccccc21` (stereo not given), with 1.86%; and `CCNC(=O)N[C@@H]1CN[C@@H](C#Cc2cc3c(Nc4ccc(OCc5cccc(F)c5)c(Cl)c4)ncnc3s2)C1`, with -0.84%. Then `NC1CCN(Cc2cccc(-c3ccc(-c4nc5cc(F)ccc5[nH]4)cc3)c2)C1` (stereo not given), with 2.82%; and `Cc1[nH]c(C)c(-c2ccc(Oc3ccc(F)cc3)cc2)c(=O)c1Br`, with 4.89%. With `COc1cc(C(=O)NC2CC(C)(C)NC(C)(C)C2)ccc1-c1cc2cc(Cl)c(Cl)cc2[nH]1`, the inhibition amounted to 1.69%.

As for `CN1CCC(NCc2cccc(-c3ccc(S(=O)(=O)NCc4ccccc4)cc3)c2)CC1`, the inhibition was 8.1%. With `CC1CCCCC1N(C)C1CCN(CCCNC(=O)C=Cc2ccccc2Cl)CC1` (stereo not given), the inhibition is -0.22%. Then `Cc1cc(OCCCNC(=N)c2ccc3ccccc3c2)c(C(C)C)cc1Cl`, with 2.28%; and `O=C(Nc1ccccc1)c1c[nH]cn1`, with 0.43%; and `Cc1nc2ccc(Nc3nccc(-c4c(-c5cccc(NC(=O)c6c(F)cccc6F)c5)nn5ccccc45)n3)cc2nc1C`, with 2.58%. For `NC1(C(=O)O)Cc2ccc(Cl)cc2C1` (stereo not given) the value was 5.91%. For `O=C(C=Cc1ccc(Cl)c(Cl)c1)NCCCCCN1CCC(CCCNS(=O)(=O)c2cccc(C(F)(F)F)c2)CC1` the value was 0.51%.

As for `CC(C)OC(=O)c1ccccc1S(N)(=O)=O`, the inhibition was 15.3%. Then `Cc1cc(C(F)(F)F)n2nc(C(=O)N(C)Cc3cncn3Cc3ccc(F)cc3)cc2n1`, with 0.88%; and `O=C(Nc1ccc(Cl)cc1)N(CC1CC2CCC(C1)N2Cc1ccc(C(F)(F)F)cc1)c1ccc(N2CCOCC2)c(F)c1` (stereo not given), with 6.73%; and `CN1CCC(c2ccc(NC(=O)c3ccc(-c4cccc(C(F)(F)F)c4)o3)cc2)CC1`, with 2.13%. For `Cc1cc2cc(/C=C/C(=O)NC3CCC(CCN4CCc5ccc(C#N)cc5CC4)CC3)ccc2[nH]1` (stereo not given) the value was 9.08%. Then `O=C(Nc1ccc(-c2nc3cc4ccccc4cc3[nH]2)cc1)c1cccc(Br)c1`, with 3.09%.

`CC(=O)Nc1ccc(COc2ccc(Nc3ccnc4cc(-c5ccccn5)ccc34)cc2)cc1`: the inhibition turned out to be 3.41%. Then `FC(F)(F)c1cc(C(F)(F)F)c2cc(CNCCCNc3nc4ccccc4[nH]3)[nH]c2c1`, with -1.02%; and `Cc1cccc(CCNC(=O)c2cc(Br)cc(N3CCN(c4ccncc4)CC3)c2)c1`, with 0.72%; and `c1cc(-c2ccc(CNCCc3ccncc3)cc2)cc(-c2nc3ccccc3[nH]2)c1`, with 1.85%.
